According to PubChem BioAssay (EPA / NIEHS):
“And” between values parts separate entries of the source, which are not always exact repeats. Identical values can stand only once. Records with an inconclusive call do not appear. More than one record can exist for a structure, and the calls need not agree. The source made the active and inactive calls. How the source made its calls, unless noted: active means hit-call score of the fitted dose curve at least 0.9, where 1 is the maximum; inconclusive means response in the unintended direction; inactive means score below 0.9.

How the values were obtained:
[1] = target: Estrogen receptor beta (Homo sapiens) (UniProt Q92731); test: OT_ER_ERbERb_1440: Odyssey Thera (OT) 24-hour HEK293T Protein-Complementation Assay for Estrogen Receptor-beta/-beta Homodimer (AID 2283380);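 further: scored as signal increase over DMSO baseline for both agonists and antagonists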
Chain of Estrogen receptor beta (Homo sapiens) (Q92731 whole entry, looked up, the tested form may be a part): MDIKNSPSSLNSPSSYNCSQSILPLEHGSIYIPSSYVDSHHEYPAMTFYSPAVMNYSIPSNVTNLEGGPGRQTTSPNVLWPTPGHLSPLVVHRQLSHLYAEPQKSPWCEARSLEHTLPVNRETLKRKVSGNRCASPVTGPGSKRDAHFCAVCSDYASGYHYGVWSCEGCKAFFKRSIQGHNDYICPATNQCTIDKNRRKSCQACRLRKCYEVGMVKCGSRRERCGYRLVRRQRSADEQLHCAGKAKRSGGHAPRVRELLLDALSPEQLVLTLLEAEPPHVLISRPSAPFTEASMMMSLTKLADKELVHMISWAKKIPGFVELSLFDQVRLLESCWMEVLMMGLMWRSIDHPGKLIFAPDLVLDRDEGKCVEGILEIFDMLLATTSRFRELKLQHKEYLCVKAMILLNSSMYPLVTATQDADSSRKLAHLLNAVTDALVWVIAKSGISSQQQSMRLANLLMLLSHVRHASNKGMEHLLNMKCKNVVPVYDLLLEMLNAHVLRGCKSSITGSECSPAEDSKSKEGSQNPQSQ
In short: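 HEK293T cells stably expressing ER beta LBD (aa 310-547) homodimer fragment-complementation reporter, dosed 24 h. Cells formaldehyde-fixed, Draq5-stained; gain in nuclear (agonist) or nuclear plus cytoplasmic (antagonist) fluorescence versus DMSO read by laser scanning cytometry.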

[2] = target: Estrogen receptor (Homo sapiens) (UniProt P03372); test: OT_ERa_GFPERaERE_0480: Odyssey Thera (OT) 8-hour HeLa Transcription Induction Assay for Estrogen Receptor (AID 2283381; active means hit-call score of the fitted dose curve at least 0.9, where 1 is the maximum; inactive means score below 0.9)
Chain of Estrogen receptor (Homo sapiens) (P03372 whole entry, looked up): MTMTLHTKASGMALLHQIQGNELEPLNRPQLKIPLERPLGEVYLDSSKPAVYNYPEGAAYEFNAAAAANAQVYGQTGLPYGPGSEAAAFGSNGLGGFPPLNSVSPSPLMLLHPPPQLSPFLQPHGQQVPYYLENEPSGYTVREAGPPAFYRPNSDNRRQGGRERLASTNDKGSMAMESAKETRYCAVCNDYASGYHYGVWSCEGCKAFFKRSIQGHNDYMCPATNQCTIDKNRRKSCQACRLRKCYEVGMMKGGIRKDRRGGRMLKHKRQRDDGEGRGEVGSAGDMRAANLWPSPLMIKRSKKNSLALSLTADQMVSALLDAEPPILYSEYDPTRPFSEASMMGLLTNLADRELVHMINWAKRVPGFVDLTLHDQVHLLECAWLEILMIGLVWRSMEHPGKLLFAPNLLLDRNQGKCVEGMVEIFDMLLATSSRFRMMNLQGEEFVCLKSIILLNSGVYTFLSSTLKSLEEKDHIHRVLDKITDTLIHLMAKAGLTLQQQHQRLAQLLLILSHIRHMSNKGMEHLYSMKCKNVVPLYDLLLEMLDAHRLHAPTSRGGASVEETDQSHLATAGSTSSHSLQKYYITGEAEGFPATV
In short: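 GFP-ERE reporter, HeLa, 8 h exposure. Readout: fluorescence microscopy, high-content image analysis. Fit direction positive vs DMSO negative control.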

[3] = target: Estrogen receptor (Homo sapiens) (UniProt P03372); test: OT_ERa_GFPERaERE_0120: Odyssey Thera (OT) 2-hour HeLa Transcription Induction Assay for Estrogen Receptor (AID 2283382)
In short: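 Fluorescence microscopy read-out: inducible fluorescent protein reporter in HeLa cells, imaged 2 h post-dose. Signal increase over DMSO negative control fitted as single primary endpoint via high content image analysis.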

[4] = target: Bile acid receptor (Homo sapiens) (UniProt Q96RI1); test: OT_FXR_FXRSRC1_0480: Odyssey Thera (OT) 8-hour HEK293T Protein-Complementation Assay for Farnesoid X receptor/SRC-1 Co-activator (AID 2283383)
Chain of Bile acid receptor (Homo sapiens) (Q96RI1 whole entry, looked up, the tested form may be a part): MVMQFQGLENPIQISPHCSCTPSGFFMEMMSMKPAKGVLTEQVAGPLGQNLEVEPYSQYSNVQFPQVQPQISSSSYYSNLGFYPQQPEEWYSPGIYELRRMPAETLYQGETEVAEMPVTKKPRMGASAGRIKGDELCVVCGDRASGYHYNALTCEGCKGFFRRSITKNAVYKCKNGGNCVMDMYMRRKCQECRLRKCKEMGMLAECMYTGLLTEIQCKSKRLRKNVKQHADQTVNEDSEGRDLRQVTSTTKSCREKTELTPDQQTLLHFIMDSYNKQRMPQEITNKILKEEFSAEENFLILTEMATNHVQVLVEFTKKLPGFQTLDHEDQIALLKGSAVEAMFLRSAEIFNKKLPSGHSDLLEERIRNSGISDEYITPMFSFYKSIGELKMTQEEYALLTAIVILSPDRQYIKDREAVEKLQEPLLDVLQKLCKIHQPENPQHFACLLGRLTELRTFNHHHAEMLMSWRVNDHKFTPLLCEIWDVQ
In short: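 Fluorescence intensity read-out, 8 h post-dose, HEK293T protein-fragment complementation; FXR bait and SRC-1 prey each linked to reporter fragments. Activity scored as signal increase over DMSO negative control.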

[5] = target: Bile acid receptor (Homo sapiens) (UniProt Q96RI1); test: OT_FXR_FXRSRC1_1440: Odyssey Thera (OT) 24-hour HEK293T Protein-Complementation Assay for Farnesoid X receptor/SRC-1 Co-activator (AID 2283384)
In short: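 Fluorescence readout, 24 h post-dose, HEK293T; FXR and SRC-1 fused to complementary reporter fragments, association reconstitutes signal. Positive-direction fit vs DMSO baseline.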

[6] = target: Retinoic acid receptor RXR-alpha (Homo sapiens) (UniProt P19793); test: OT_NURR1_NURR1RXRa_0480: Odyssey Thera (OT) 8-hour HEK293T Protein Complementation Assay for Nurr1/retinoid X receptor (RXR) (AID 2283385)
Chain of Retinoic acid receptor RXR-alpha (Homo sapiens) (P19793 whole entry, looked up, the tested form may be a part): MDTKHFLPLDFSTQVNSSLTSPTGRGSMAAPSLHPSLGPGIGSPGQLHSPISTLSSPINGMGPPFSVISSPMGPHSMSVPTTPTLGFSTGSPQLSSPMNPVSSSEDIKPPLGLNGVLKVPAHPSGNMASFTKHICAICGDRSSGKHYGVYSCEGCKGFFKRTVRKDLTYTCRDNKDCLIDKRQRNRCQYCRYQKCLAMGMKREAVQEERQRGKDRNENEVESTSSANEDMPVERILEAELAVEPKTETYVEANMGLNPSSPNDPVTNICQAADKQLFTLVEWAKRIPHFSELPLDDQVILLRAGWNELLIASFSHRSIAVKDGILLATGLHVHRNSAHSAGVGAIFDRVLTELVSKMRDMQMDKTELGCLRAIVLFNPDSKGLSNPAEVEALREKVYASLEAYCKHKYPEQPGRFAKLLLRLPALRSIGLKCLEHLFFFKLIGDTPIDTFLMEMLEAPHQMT
In short: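 Read-out: fluorescence from protein-fragment complementation between Nurr1 and RXRα in human HEK293T cells, 8 h after dosing. DMSO served as negative control; increased signal counted as activity.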

[7] = target: Peroxisome proliferator-activated receptor gamma (Homo sapiens) (UniProt P37231); test: OT_PPARg_PPARgSRC1_0480: Odyssey Thera (OT) 8-hour Protein-Complementation Assay for Peroxisome Proliferator-activated Receptor Gamma / SRC-1 Co-activator (AID 2283387);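 further: nuclear to cytoplasmic split Venus YFP fluorescence ratio reporting PPARg SRC-1 interaction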
Chain of Peroxisome proliferator-activated receptor gamma (Homo sapiens) (P37231 whole entry, looked up, the tested form may be a part): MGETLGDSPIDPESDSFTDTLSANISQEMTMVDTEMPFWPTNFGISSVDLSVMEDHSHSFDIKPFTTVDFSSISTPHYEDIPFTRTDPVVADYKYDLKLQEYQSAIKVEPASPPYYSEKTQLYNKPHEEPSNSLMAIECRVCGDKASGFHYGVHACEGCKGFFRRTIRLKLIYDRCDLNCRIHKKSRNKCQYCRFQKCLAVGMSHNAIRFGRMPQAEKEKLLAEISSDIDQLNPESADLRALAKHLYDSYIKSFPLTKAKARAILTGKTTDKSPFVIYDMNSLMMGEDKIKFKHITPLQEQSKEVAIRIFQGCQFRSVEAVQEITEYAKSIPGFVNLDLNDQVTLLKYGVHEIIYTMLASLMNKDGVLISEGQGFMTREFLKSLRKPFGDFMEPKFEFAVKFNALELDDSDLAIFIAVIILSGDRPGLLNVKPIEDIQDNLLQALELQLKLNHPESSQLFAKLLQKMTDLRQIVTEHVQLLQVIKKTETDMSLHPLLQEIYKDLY
In short: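 HEK293T transiently transfected with PPARg and SRC-1 fused to Venus YFP fragments, compounds 8 h at 37C. Fixed, Draq5-stained cells imaged; nuclear/cytoplasmic 488 nm fluorescence ratio over at least 350 cells per image; gain fitted versus DMSO.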

[8] = target: Peroxisome proliferator-activated receptor gamma (Homo sapiens) (UniProt P37231); test: OT_PPARg_PPARgSRC1_1440: Odyssey Thera (OT) 24-hour Protein-Complementation Assay for Peroxisome Proliferator-activated Receptor Gamma/ SRC-1 Co-activator (AID 2283388)
In short: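 Protein-fragment complementation between PPARg and coactivator SRC-1 was measured by fluorescence imaging in transiently transfected HEK293T cells after 24 h treatment. Signal was quantified as N/C ratio in the 488 nm channel, with DMSO as negative control.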

[9] = target: Agonist Androgen Response Element (ARE), AR (gene 367) (UniProt P10275); test: OT_AR_ARELUC_AG_1440: Odyssey Thera (OT) 24-hour CHO-K1 Luciferase Assay for Agonist Androgen Response Element (ARE) (AID 2283379)
Chain of Agonist Androgen Response Element (ARE), AR (gene 367) (P10275 whole entry, looked up): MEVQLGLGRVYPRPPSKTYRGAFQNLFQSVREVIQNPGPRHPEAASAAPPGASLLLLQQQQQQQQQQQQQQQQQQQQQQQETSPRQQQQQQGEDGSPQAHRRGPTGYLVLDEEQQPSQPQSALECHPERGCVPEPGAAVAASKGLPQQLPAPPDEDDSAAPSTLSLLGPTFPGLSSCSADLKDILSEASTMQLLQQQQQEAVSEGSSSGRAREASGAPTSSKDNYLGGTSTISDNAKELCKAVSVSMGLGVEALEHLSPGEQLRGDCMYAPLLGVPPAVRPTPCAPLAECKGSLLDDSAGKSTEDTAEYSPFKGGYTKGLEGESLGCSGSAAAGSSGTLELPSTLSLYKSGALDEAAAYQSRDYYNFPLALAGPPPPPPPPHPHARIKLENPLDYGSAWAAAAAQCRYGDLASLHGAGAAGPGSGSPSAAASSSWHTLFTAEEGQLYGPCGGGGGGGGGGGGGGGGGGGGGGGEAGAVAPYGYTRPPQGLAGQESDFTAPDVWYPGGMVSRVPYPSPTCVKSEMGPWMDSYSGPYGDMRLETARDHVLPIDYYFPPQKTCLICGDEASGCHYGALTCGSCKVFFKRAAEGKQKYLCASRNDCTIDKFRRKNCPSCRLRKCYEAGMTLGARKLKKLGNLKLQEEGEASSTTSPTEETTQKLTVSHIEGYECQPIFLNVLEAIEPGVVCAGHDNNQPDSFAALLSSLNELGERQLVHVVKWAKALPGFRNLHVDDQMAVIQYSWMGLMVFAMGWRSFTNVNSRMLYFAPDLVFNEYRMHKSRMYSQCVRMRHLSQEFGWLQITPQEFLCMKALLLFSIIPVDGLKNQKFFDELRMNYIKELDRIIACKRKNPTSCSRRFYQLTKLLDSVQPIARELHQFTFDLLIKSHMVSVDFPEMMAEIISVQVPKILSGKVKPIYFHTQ
In short: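 Gain-of-signal reporter endpoint: cells (CHO-K1, hamster) are treated 24 h, luciferin/ATP reagent added, and luminescence compared with DMSO baseline.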

[10] = target: Retinoic acid receptor RXR-alpha (Homo sapiens) (UniProt P19793); test: OT_NURR1_NURR1RXRa_1440: Odyssey Thera (OT) 24-hour HEK293T Protein Complementation Assay for Nurr1/retinoid X receptor (RXR) (AID 2283386)
In short: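 Fluorescence PCA read-out; HEK293T; 24 h post-dose; bait/prey fused to reporter fragments; gain-of-signal fit vs DMSO negative control.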

Measured: AC50

Oc1ccc(Cl)cc1Cl
inactive: [1] | [2] | [3] | [4] | [5] | [6] | [7] | [8]

CC(C)(O)C(=O)Nc1ccc([N+](=O)[O-])c(C(F)(F)F)c1
inactive: [9] | [1] | [2] | [3] | [6] | [10]

O=S(=O)(O)C(F)(F)C(F)(F)C(F)(F)C(F)(F)F
inactive: [1] | [2] | [3] | [6] | [10] | [7] | [8]

CN(C)CCO
inactive: [1] | [2] | [3] | [6] | [10] | [7] | [8]

Cc1ccccc1[N+](=O)[O-]
inactive: [1] | [2] | [3] | [6] | [10] | [7] | [8]

CCC(C)c1cc([N+](=O)[O-])cc([N+](=O)[O-])c1O (configuration not stated)
inactive: [1] | [2] | [3] | [5] | [6] | [10] | [7] | [8]

Cc1ccccc1O
inactive: [1] | [2] | [3] | [6] | [10] | [7] | [8]

C[C@]12CCC(=O)C=C1CC[C@@H]1[C@@H]2CC[C@]2(C)C(=O)CC[C@@H]12
inactive: [1] | [2] | [3] | [5] | [6] | [10] | [7] | [8]
active: [4] 26.8 µM and 19.3 µM and 27.1 µM | [5] 28.7 µM and 30.7 µM

Cc1cccc(C)c1N
inactive: [1] | [2] | [3] | [4] | [5] | [10] | [7] | [8]

Cc1cc2c3c(c1)C(c1ccccc1)=N[C@@H](NC(=O)c1ccncc1)C(=O)N3CC2
inactive: [1] | [2] | [3] | [6] | [10] | [8]
active: [4] 20.8 µM | [5] 32.8 µM | [6] 62 µM | [10] 33.6 µM | [7] 25 µM and 20.8 µM | [8] 37.4 µM

COc1ccc(O)c(C(C)(C)C)c1
inactive: [2] | [3] | [4] | [5] | [6] | [10] | [7] | [8]
active: [1] 57.3 µM

c1ccc(-c2ccccc2)cc1
inactive: [1] | [2] | [3] | [4] | [10] | [7] | [8]

CCCN(CCC)N=O
inactive: [1] | [2] | [3] | [6] | [10] | [7] | [8]

O=C(NC(=O)c1c(F)cccc1F)Nc1cc(Cl)c(OC(F)(F)C(F)F)c(Cl)c1
inactive: [9] | [1] | [2] | [3] | [6] | [10] | [7] | [8]

c1cc2ccc3cccc4ccc(c1)c2c34
inactive: [9] | [2] | [3] | [4] | [5] | [6] | [10] | [7] | [8]

O=C(N[C@H]1CN2CCC1CC2)c1cc2ccoc2cn1
active: [9] 71.8 µM
inactive: [1] | [2] | [3] | [6] | [10] | [7] | [8]

CCC(=O)O[C@H]1CC[C@H]2[C@@H]3CCC4=CC(=O)CC[C@]4(C)[C@H]3CC[C@]12C
active: [9] 3.34 nM and 0.907 nM and 1.93 nM | [1] 12.7 µM and 3.36 µM and 12.8 µM | [2] 12.3 µM | [6] 42.7 µM and 57.9 µM | [10] 73.3 µM and 73.7 µM and 78.4 µM
inactive: [1] | [2] | [3] | [6] | [10] | [7] | [8]

OCC(O)CO
inactive: [1] | [2] | [3] | [4] | [5] | [6] | [10] | [7] | [8]

Nc1ccc(-c2ccc(N)cc2)cc1
inactive: [1] | [2] | [3] | [6] | [10] | [7] | [8]

CCCCCCCCOC(=O)c1ccccc1C(=O)OCCCCCCCC
inactive: [1] | [2] | [3] | [4] | [5] | [6] | [10] | [7] | [8]

CO/C=C(/C(=O)OC)c1ccccc1COc1cccc(C(F)(F)F)n1
active: [4] 9.85 µM | [5] 3.27 µM | [6] 50 µM
inactive: [1] | [2] | [3] | [6] | [10] | [7] | [8]

CN(C)c1nc(=O)n(C2CCCCC2)c(=O)n1C
inactive: [1] | [2] | [3] | [4] | [5] | [6] | [10] | [7] | [8]

CCCCCCCCCc1ccc(O)cc1
inactive: [2] | [3] | [6] | [7] | [8]
active: [1] 12.5 µM and 12.1 µM | [6] 50 µM | [10] 79.1 µM and 85.9 µM

C1CC2OC2CC1C1CO1 (configuration not stated)
inactive: [1] | [2] | [3] | [4] | [5] | [6] | [10] | [7] | [8]

N#Cc1ccc(N(CC(N)=O)CC(F)(F)F)cc1C(F)(F)F
inactive: [1] | [2] | [3] | [4] | [7] | [8]

NS(=O)(=O)C(F)(F)C(F)(F)C(F)(F)C(F)(F)C(F)(F)C(F)(F)C(F)(F)C(F)(F)F
inactive: [9] | [1] | [6] | [10] | [7] | [8]
active: [2] 42 µM | [3] 23.7 µM | [4] 79.1 µM | [5] 84.4 µM | [6] 83.3 µM

Cc1ccccc1CO[C@@H]1C[C@@]2(C(C)C)CC[C@]1(C)O2
active: [6] 81.2 µM
inactive: [9] | [10] | [7] | [8]

CCOC(=O)C(O)(c1ccc(Cl)cc1)c1ccc(Cl)cc1
inactive: [9] | [1] | [2] | [3] | [7] | [8]

Cc1ccc(O)c(C)c1
inactive: [1] | [2] | [3] | [6] | [10] | [7] | [8]

ClC1=C(Cl)[C@]2(Cl)[C@@H]3[C@@H](Cl)[C@H]4O[C@H]4[C@@H]3C1(Cl)C2(Cl)Cl
inactive: [2] | [3] | [6] | [10] | [7] | [8]
active: [1] 14.4 µM | [6] 79.6 µM | [10] 86 µM

CC1=C2C[C@H]3[C@@H](CC=C4C[C@@H](O)CC[C@@]43C)[C@@H]2CC[C@]12O[C@@H]1C[C@H](C)CN[C@H]1[C@H]2C
inactive: [9] | [2] | [3] | [4] | [5] | [6] | [10] | [7] | [8]

O=C(O)C(F)(F)C(F)(F)C(F)(F)C(F)(F)C(F)(F)C(F)(F)C(F)(F)C(F)(F)F
inactive: [1] | [2] | [3] | [5] | [6] | [7] | [8]

CCNc1nc(NC(C)C)nc(SC)n1
inactive: [9] | [1] | [10] | [7] | [8]

C=CC(N)=O
inactive: [2] | [3] | [6] | [10]

Cc1cc(-c2ccc(N)c(C)c2)ccc1N
active: [2] 37.2 µM | [3] 50 µM
inactive: [2] | [3] | [6] | [10] | [7] | [8]

Nn1cnnc1
inactive: [1] | [2] | [3] | [10] | [7] | [8]

Oc1c(Cl)c(Cl)c(Cl)c(Cl)c1Cl
inactive: [2] | [3] | [6] | [10] | [7] | [8]

ClC(Cl)=C(c1ccc(Cl)cc1)c1ccc(Cl)cc1
active: [3] 11.8 µM | [4] 85 µM and 83.5 µM and 85.1 µM | [5] 93 µM and 84.9 µM and 88.2 µM | [6] 78.3 µM [middle of 4 runs] | [10] 79.2 µM and 79.5 µM and 80 µM
inactive: [2] | [3] | [10] | [7] | [8]

O=C(O)C(F)(F)C(F)(F)C(F)(F)C(F)(F)C(F)(F)C(F)(F)C(F)(F)C(F)(F)C(F)(F)F
inactive: [2] | [3] | [6] | [10] | [7] | [8]

Cc1cccc([N+](=O)[O-])c1
inactive: [2] | [3] | [7] | [8]

CCSC(=O)N(CC)C1CCCCC1
inactive: [2] | [3] | [4] | [5] | [6] | [7] | [8]

Clc1ccc(C(Cl)(Cl)Cl)cc1
inactive: [2] | [3] | [4] | [5] | [6] | [10] | [7] | [8]

O=C(O)C(F)(F)C(F)(F)C(F)(F)C(F)(F)C(F)(F)F
inactive: [1] | [2] | [3] | [6] | [10] | [7] | [8]

O=NN(c1ccccc1)c1ccccc1
inactive: [2] | [3] | [4] | [5] | [6] | [10] | [7] | [8]

Clc1ccc(Cl)cc1
inactive: [1] | [2] | [3] | [6] | [7] | [8]

COS(=O)(=O)OC
inactive: [2] | [3] | [6] | [10] | [7] | [8]
